# Data taken from the supplement of paper PMC8728848.
# Only a selection was taken, and the strongest signals are over-represented in it overall.
# Experiments:
# Assay in all cases: glycan array binding signal (z-score within array); higher = stronger binding
# Conditions in all cases: glycan notation: IUPAC condensed, linker removed
# [1] = target: Fuc(a1-2)Gal
# Procedure, shortened: (§1)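 Columns mapping to the same glycan were averaged after glycan names were converted to IUPAC-condensed notation. The data come from 3228 arrays in the Consortium for Functional Glycomics database, limited to those with an available protein sequence. Binding is reported as a within-array Z-score averaged across arrays of one protein sequence and across linkers.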
# [2] = target: Fuc(a1-2)Gal(b1-4)GlcNAc(b1-3)Gal(b1-4)GlcNAc
# Procedure, shortened: as §1
# [3] = target: Fuc(a1-2)Gal(b1-4)[Fuc(a1-3)]GlcNAc
# Procedure, shortened: as §1
# [4] = target: Fuc(a1-2)Gal(b1-4)[Fuc(a1-3)]GlcNAc(b1-3)Gal(b1-4)[Fuc(a1-3)]GlcNAc
# Procedure, shortened: as §1
# [5] = target: Fuc(a1-2)[Gal(a1-3)]Gal(b1-4)[Fuc(a1-3)]GlcNAc
# Procedure, shortened: as §1
# [6] = target: Fuc(a1-2)[GalNAc(a1-4)]Gal(b1-4)GlcNAc
# Procedure, shortened: as §1
# [7] = target: Fuc(a1-3)[Gal(b1-4)]GlcNAc(b1-4)Gal(b1-4)[Fuc(a1-3)]GlcNAc
# Procedure, shortened: as §1
# [8] = target: Gal(a1-3)Gal
# Procedure, shortened: as §1
# [9] = target: Gal(a1-3)Gal(b1-4)[Fuc(a1-3)]GlcNAc
# Procedure, shortened: as §1
# [10] = target: Gal(a1-4)Gal(b1-4)GlcNAc
# Procedure, shortened: as §1
# [11] = target: Gal(b1-3)GlcNAc(b1-3)Gal(b1-3)GlcNAc
# Procedure, shortened: as §1
# [12] = target: Gal(b1-3)GlcNAc(b1-3)Gal(b1-4)GlcNAc
# Procedure, shortened: as §1
# [13] = target: Gal(b1-3)[Fuc(a1-4)]GlcNAc(b1-3)Gal(b1-4)GlcNAc
# Procedure, shortened: as §1
# [14] = target: Gal(b1-4)GlcNAc(b1-3)[Gal(b1-4)GlcNAc(b1-6)]GalNAc
# Procedure, shortened: as §1
# [15] = target: Gal(b1-4)GlcNAc(b1-6)Gal(b1-4)GlcNAc(b1-6)GalNAc
# Procedure, shortened: as §1
# [16] = target: Gal(b1-4)GlcNAc(b1-6)GalNAc
# Procedure, shortened: as §1
# [17] = target: GalNAc(b1-3)GalNAc
# Procedure, shortened: as §1
# [18] = target: GlcNAc(b1-3)[GlcNAc(b1-6)]Gal(b1-4)GlcNAc
# Procedure, shortened: as §1
# [19] = target: Man(a1-2)Man(a1-2)Man(a1-3)Man
# Procedure, shortened: as §1
# [20] = target: Neu5Ac(a2-3)Gal
# Procedure, shortened: as §1
# [21] = target: Neu5Ac(a2-3)Gal(b1-3)[Fuc(a1-4)]GlcNAc(b1-3)Gal(b1-4)[Fuc(a1-3)]GlcNAc
# Procedure, shortened: as §1
# [22] = target: Neu5Ac(a2-3)Gal(b1-4)GlcNAc(b1-6)[Gal(b1-3)]GalNAc
# Procedure, shortened: as §1
# [23] = target: Neu5Ac(a2-3)Gal(b1-4)[Fuc(a1-3)]GlcNAc
# Procedure, shortened: as §1
# [24] = target: Neu5Ac(a2-8)Neu5Ac(a2-8)Neu5Ac(a2-3)Gal(b1-4)Glc
# Procedure, shortened: as §1
# [25] = target: Neu5Gc(a2-6)Gal(b1-4)GlcNAc
# Procedure, shortened: as §1
binder,measurement,setting,value
"Mindin (Homo sapiens), Q9BUD6 (protein) MENPSPAAALGKALCALLLATLGAAGQPLGGESICSARALAKYSITFTGKWSQTAFPKQYPLFRPPAQWSSLLGAAHSSDYSMWRKNQYVSNGLRDFAERGEAWALMKEIEAAGEALQSVHEVFSAPAVPSGTGQTSAELEVQRRHSLVSFVVRIVPSPDWFVGVDSLDLCDGDRWREQAALDLYPYDAGTDSGFTFSSPNFATIPQDTVTEITSSSPSHPANSFYYPRLKALPPIARVTLVRLRQSPRAFIPPAPVLPSRDNEIVDSASVPETPLDCEVSLWSSWGLCGGHCGRLGTKSRTRYVRVQPANNGSPCPELEEEAECVPDNCV",glycan array binding signal (z-score),[1],-0.273
same,glycan array binding signal (z-score),[2],-0.186
same,glycan array binding signal (z-score),[3],-0.185
same,glycan array binding signal (z-score),[4],0.005
same,glycan array binding signal (z-score),[5],-0.133
same,glycan array binding signal (z-score),[6],2.81
same,glycan array binding signal (z-score),[7],-0.142
same,glycan array binding signal (z-score),[8],-0.238
same,glycan array binding signal (z-score),[9],0.093
same,glycan array binding signal (z-score),[10],-0.141
same,glycan array binding signal (z-score),[11],-0.279
same,glycan array binding signal (z-score),[12],2.01
same,glycan array binding signal (z-score),[13],1.28
same,glycan array binding signal (z-score),[14],2.02
same,glycan array binding signal (z-score),[15],-0.238
same,glycan array binding signal (z-score),[16],1.34
same,glycan array binding signal (z-score),[17],-0.245
same,glycan array binding signal (z-score),[18],-0.324
same,glycan array binding signal (z-score),[19],-0.085
same,glycan array binding signal (z-score),[20],-0.347
same,glycan array binding signal (z-score),[21],0.188
same,glycan array binding signal (z-score),[22],-0.36
same,glycan array binding signal (z-score),[23],-0.257
same,glycan array binding signal (z-score),[24],-0.295
same,glycan array binding signal (z-score),[25],-0.363
